Source: PubChem (National Center for Advancing Translational Sciences (NCATS))
Nrf2 inh = Nrf2 pathway inhibition; A549 ARE-Fluc reporter, luciferase luminescence, 18-24 h; Potency, µM (highest dose often 46 µM), inactives show top-dose activity change, negative = inhibition, usual class: inhibitors; 360,000 compounds, 2.1% hits; AID 504444; note: % is set by controls: 0 for no effect and ±100 for the full control effect; nearly all actives have a fitted effect of over 60% in size
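Concentration-response testing used A549 ARE_Fluc cells at 5000 cells/well. Following an 18-24 h compound incubation, viability was read by fluorescence (Ex 405/Em 525) and luciferase output by luminescence.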
Nrf2 ARE act = activates Nrf2 signaling; 410,000 compounds, 0.31% hits; Potency, µM (doses to about 46.1 µM), inactives show at the top dose activation, most hits filed as activators; AREc32 ARE-luciferase reporter (MCF7-derived line), luminescence, 24 h; AID 624171; note: % of control where 0% means no effect; nearly all actives have a fitted effect of over 65% in size
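AREc32 cells carrying an ARE-driven firefly luciferase, 1000 cells/well in OPTI-MEM with 5% FBS, dosed after overnight attachment and incubated 24 hr at 37 deg C. Steady-Glo luminescence read after 30 min at RT.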
A549 tox = counter-screen for Nrf2 inhibitors: cytotoxicity in A549 cells; AID 504648; 390,000 compounds, 0.16% hits; A549 ARE-Fluc cells, CellTiter-Fluor viability, 18-24 h; Potency, µM (top dose mostly 46 µM), inactives show top-dose activity change, negative = cytotoxicity, usual class: inhibitors; note: % is set by controls: 0 for no effect and ±100 for the full control effect
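A549 ARE-Fluc cells in 5% FBS OPTI-MEM, 5000 cells/well, rested 2 h then exposed to compounds in concentration-response for 18-24 h at 37 °C. Viability by CellTiter-Fluor fluorescence (Ex 405/Em 525) after 30 min; luciferase luminescence (BugLite, 15 min, RT) read afterwards.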
TGFb SMAD3 inh = TGF-b pathway inhibition; HepG2 CAGA-GFP TGF-b/SMAD3 reporter, GFP fluorescence, 18 h; TGF-beta stimulated, 500 pg/mL final; Potency, µM (titrated, usually from 46.1 µM), for inactives: top-dose activity, negative = inhibition, hits mostly inhibitors; 410,000 compounds, 1.2% hits; AID 588855; note: % is set by controls: 0 for no effect and ±100 for the full control effect; nearly all actives have a fitted effect of over 65% in size
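TGF-beta reporter screen: HEPG2 CAGA-GFP, 1% FBS, 500 pg/mL TGF-beta final, 18 h; per-cell GFP summed per well; curves fitted and categorized by class.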
HepG2 tox = counter-screen for TGF-b inhibitors: cytotoxicity in HepG2 cells | Potency, µM (top dose mostly 46.1 µM), for the others: at the top dose activity change, negative = cytotoxicity, actives largely listed as cytotoxic | AID 588856 | 410,000 compounds, 0.76% hits | HepG2 CAGA-GFP viability, ATP luminescence, 18 h
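HepG2 CAGA-GFP cells (1000/well, DMEM with 1% FBS) received compound, then TGF-beta at 500 pg/mL final, and were incubated 18 hours at 37 degrees C. Viability was read by CellTiter-Glo luminescence. Media-only wells were set as complete cell-killing and DMSO as no toxicity.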
Active calls of the source: *; ? = inconclusive; . = not tested or not shown. Shown are actives, neighbours in structure and some others; about 3.6% of the full set was active somewhere. Calls come from the whole dose curve; as a rule, active = well fitted curve in the direction sought with a large enough effect; inconclusive = small, poorly fitted or top-dose-only effect, or another doubt; inactive = no such curve, though single readings can be large; an effect the other way counts as inactive or inconclusive. Potency is the fitted concentration of half-maximal effect.

SMILES	Nrf2 inh	Nrf2 ARE act	A549 tox	TGFb SMAD3 inh	HepG2 tox
Cc1c(CCNS(=O)(=O)c2ccccc2)sc2nc(-c3ccc(Cl)cc3)nn12	.	-1.3%	-21.3%	12.6µM*	-20.0%
CNc1cc(N2CCN(C)CC2)ccc1[N+](=O)[O-]	3.5%	3.1%	-29.4%	-0.8%	14.2%
Cc1ccc(NC(=O)C2CCCN(c3ncnc4onc(C)c34)C2)c(Cl)c1 (stereo not given)	25.9µM*	0.8%	-11.4%	-1.2%	0.3%
Cn1nccc1C(=O)N1CCC2(CC1)OCCO2	-2.5%	0.0%	-6.9%	0.3%	-2.4%
COC(=O)C1=C(c2ccccc2)C[C@@H]2CC[C@H]1N2C(=O)NC1CC1	1.9%	-1.5%	0.7%	-28.1%	-1.9%
CCC(C(=O)Nc1ccccc1C(=O)OC)n1nc(C)c2c(C)n(-c3ccc(C)cc3)nc2c1=O (stereo not given)	18.4µM*	-1.4%	-21.9%	11.2µM*	-15.4%
Cc1ccccc1N1C(=O)NC(=O)/C(=C\c2cc(Br)c(N3CCOCC3)o2)C1=O	16.4µM*	5.6%	23.1µM*	19.3%	19.3%
c1ccc(CCCN2CCN(CCOC(c3ccccc3)c3ccccc3)CC2)cc1	0.3%	-0.5%	-7.7%	?	11.2µM*
COc1cccc2c1cc([N+](=O)[O-])c1c(C(=O)O)cc3c(c12)OCO3	11.6µM*	-0.9%	?	-18.3%	-19.2%
Cc1cccc(C)c1NC(=O)c1cccn(Cc2ccc3c(c2)OC(F)(F)O3)c1=O	?	0.1%	2.4%	-23.2%	11.2µM*
CC/C(=C\C=C\[C@@H]1C=C[C@@H]2CCC[C@H]2[C@@H]1C(=O)c1ccc[nH]1)[C@@H]1O[C@@H]([C@@H](C)C(=O)O)CC[C@@H]1C	?	3.2%	?	11.2µM*	15.8µM*
COC(=O)C1=C(c2ccc(-c3ccccc3)c(F)c2)C[C@@H]2CC[C@H]1N2C(=O)NCCOc1ccccc1Cl	16.4µM*	0.2%	-19.6%	?	-1.0%
Cc1ccc(/C(CSc2nccn2-c2ncc(C(F)(F)F)cc2Cl)=N\O)cc1	?	7.0%	4.5%	?	-17.0%
CN(CCc1ccccc1)Cc1ccccc1[N+](=O)[O-]	-10.4%	2.5%	-8.1%	5.2%	2.0%
Nc1c(C(=O)NCCc2ccccc2)c2nc3ccccc3nc2n1CCN1CCOCC1	0.1%	-0.3%	0.8%	?	-100.9%
COC(=O)C1=C(c2cc3ccccc3s2)C[C@@H]2CC[C@H]1N2C(=O)NCC1CC1	18.4µM*	0.8%	-14.6%	?	-25.1%
O=C(CCC1N=C2c3ccccc3N=C(SCc3cccc(Cl)c3)N2C1=O)N1CCN(c2ccccc2)CC1 (stereo not given)	15.9%	4.7%	-16.4%	10µM*	-29.4%
CNC(=O)c1cccn(Cc2ccc(C(F)(F)F)cc2)c1=O	?	?	9.3%	-0.2%	-27.6%
O=C(N/N=C/c1cc(Br)c(Br)s1)c1ccncc1	18.4µM*	-0.1%	-10.5%	-11.5%	-31.4%
CC1SC2(CN3CCC2CC3)NC1=O (stereo not given)	14.8%	-0.6%	-3.3%	38.2%	-2.6%
O=C1CN=C(c2ccccc2)c2ccccc2N1	-3.3%	0.4%	3.1%	0.0%	-14.5%
COc1ccc(C2SCC(=O)Nc3c2c(C)nn3C2CCOC(C)(C)C2)cc1 (stereo not given)	-14.7%	0.2%	7.0%	6.2%	5.9%
CCC(=NCCc1ccccc1)c1c(O)n(C)c(=O)n(C)c1=O	20.6µM*	0.9%	1.9%	?	-19.7%
CCCCCn1c(=O)c(C(=O)Nc2ccccn2)c(O)c2ccccc21	?	3.8%	-6.0%	13.5%	-9.8%
Cc1cc(/C=C2/C(=O)NC(=O)N(Cc3ccco3)C2=O)c(C)n1-c1ccccc1O	2.4%	0.6%	-0.3%	-3.2%	-15.7%
SMILES	Nrf2 inh	Nrf2 ARE act	A549 tox	TGFb SMAD3 inh	HepG2 tox
O=C(CCc1nc(C2=CCN(Cc3cccc(Cl)c3)CC2)no1)Nc1ccccc1F	.	4.8%	5.0%	?	-27.6%
COC(=O)C1=C(c2ccc(F)cc2F)C[C@@H]2CC[C@H]1N2C(=O)NCc1ccc(F)cc1	-24.7%	-0.7%	-2.5%	-2.4%	-36.2%
COc1ccc(-n2c(-c3ccco3)nc3c(cnn3-c3ccc(Cl)cc3)c2=O)cc1	25.9µM*	0.0%	-2.7%	?	-21.1%
COC(=O)C1=C(c2cc3ccccc3s2)C[C@@H]2CC[C@H]1N2C(=O)N1CCC(C)CC1	25.9µM*	-0.4%	-8.9%	?	0.9%
Cc1ccc(-c2nc3ccc(C)cn3c2CC(=O)N(C)C)cc1	2.2%	2.1%	-3.1%	-1.2%	-8.2%
CCCNC(=O)N1[C@H]2CC[C@@H]1C(C(=O)OC)=C(c1ccc(-c3ccccc3)c(F)c1)C2	16.4µM*	3.7%	0.3%	?	-11.7%
Cn1c(O)c(C(=Nc2ccccc2)SCc2ccc(Cl)cc2)c(=O)n(C)c1=O	23.1µM*	16.5%	?	?	-53.9%
CN(C)C(=S)SSC(=S)N(C)C	6.6%	-3.5%	-4.3%	-91.9%	0.1µM*
NC(=O)c1cccn(Cc2ccc(C(F)(F)F)cc2)c1=O	16.4µM*	2.8%	-2.8%	-14.3%	-0.5%
C=CCCC[C@@H]1OC(=O)CNC(=O)C([C@@H](C)CC)NC(=O)[C@@H]2CCCN2C(=O)C([C@@H](C)CC)OC(=O)[C@H](Cc2ccccc2)N(C)C(=O)[C@H](C(C)C)NC(=O)C1(C)C (stereo not given in full)	.	-2.2%	.	10µM*	-31.0%
CC1(C)C2SCC(=O)N2CCN1CC(=O)NN (stereo not given)	2.9%	0.0%	-5.9%	-6.9%	8.0%
N#CC(C#N)=Cc1ccc(O)c(O)c1	-22.9%	0.5%	-0.3%	16.7%	-1.8%
O=[N+]([O-])c1ccc(N2CCCC2)cc1N/N=C1\CN2CCC1CC2	-22.9%	2.0%	9.2µM*	10.4%	-11.9%
O=P(Oc1ccccc1)(Oc1ccccc1)C(Nc1ccccc1)c1ccccc1 (stereo not given)	20.6µM*	0.0%	-15.7%	?	-27.5%
COc1ccc(CC(N)c2csc(NC(=O)Nc3ccccc3Oc3ccccc3)n2)cc1 (stereo not given)	.	-3.0%	.	?	10µM*
COC1CCC(OC2CC(C3(C)CCC4(CC(O)C(C)C(C(C)/C=C(\C)C(=O)C(C)CC(C)C(=O)O)O4)O3)OC3(OC(C4OC(O)(CO)C(C)CC4C)CC3C)C2C)OC1C (stereo not given)	0.411µM*	7.8%	0.651µM*	?	-5.1%
COc1cccc(NP(=O)(Oc2ccccc2)Oc2ccccc2)c1	-10.7%	-0.4%	0.7%	17.8µM*	-6.3%
O=C(NN1C(=O)C2C3C=CC(C4CC34)C2C1=O)c1cccc(Br)c1 (stereo not given)	?	-0.4%	3.3%	0.0%	81.6%
C/C(=N\NC(N)=S)C12CC3CC(CC(C3)C1)C2	29.1%	3.3%	?	11.2µM*	-6.9%
